27 molecules from PubChem BioAssay AID602143 (Vanderbilt Specialized Chemistry Center, 2011) can be followed below.

The source made the active and inactive calls. Rule as the data show it: active = remaining activity below about 50%; inactive = the rest.

The target of the assay is Phospholipase D2 (Homo sapiens) (UniProt O14939). Briefly: cellular phospholipase D2 activity inhibition – cell-based, HEK293, single concentration (AID 602143).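 Also: tested at 200 nM.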 The conditions noted are these: HEK293 cellular PLD2 activity, percent of control; stronger effect = lower value.
Sequence of Phospholipase D2 (Homo sapiens) (O14939 whole entry, looked up): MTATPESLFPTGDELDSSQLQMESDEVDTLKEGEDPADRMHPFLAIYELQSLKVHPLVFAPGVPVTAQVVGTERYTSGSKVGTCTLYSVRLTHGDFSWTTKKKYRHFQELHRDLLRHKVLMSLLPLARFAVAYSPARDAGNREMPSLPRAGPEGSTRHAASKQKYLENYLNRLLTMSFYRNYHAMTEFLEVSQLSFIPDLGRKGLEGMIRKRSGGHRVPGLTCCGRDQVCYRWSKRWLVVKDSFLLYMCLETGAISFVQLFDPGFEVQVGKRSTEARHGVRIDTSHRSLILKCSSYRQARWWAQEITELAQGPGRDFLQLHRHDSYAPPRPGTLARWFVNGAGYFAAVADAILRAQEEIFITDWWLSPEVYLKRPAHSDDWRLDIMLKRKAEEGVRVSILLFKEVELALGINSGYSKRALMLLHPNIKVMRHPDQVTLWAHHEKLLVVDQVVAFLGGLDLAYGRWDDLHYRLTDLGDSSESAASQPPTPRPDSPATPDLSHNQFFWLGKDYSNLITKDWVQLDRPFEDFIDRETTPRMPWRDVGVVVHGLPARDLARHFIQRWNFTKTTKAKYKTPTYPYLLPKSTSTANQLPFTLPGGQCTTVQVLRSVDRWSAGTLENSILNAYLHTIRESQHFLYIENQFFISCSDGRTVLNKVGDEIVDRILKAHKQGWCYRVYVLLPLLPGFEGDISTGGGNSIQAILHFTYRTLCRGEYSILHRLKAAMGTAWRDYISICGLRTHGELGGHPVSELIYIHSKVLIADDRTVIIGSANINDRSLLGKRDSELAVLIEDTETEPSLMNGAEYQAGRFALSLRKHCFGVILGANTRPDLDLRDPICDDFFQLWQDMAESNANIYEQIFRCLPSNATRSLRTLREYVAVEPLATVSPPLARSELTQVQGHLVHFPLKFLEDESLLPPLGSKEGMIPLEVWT
Sequence of Phospholipase D2 (Homo sapiens) (O14939 whole entry, looked up): as above
With `C[C@@H](CN1CCC(n2c(=O)[nH]c3ccc(F)cc32)CC1)NC(=O)c1ccc(F)c(F)c1`, the remaining activity was 52.6% (inactive).

As to `O=C(CCCN1CCC(O)(c2ccc(Cl)cc2)CC1)c1ccc(F)cc1`, the remaining activity is 107% (inactive).

On to `O=C(NCCN1CCC2(CC1)CNCc1ccccc12)c1ccc2ccccc2c1`, for which the remaining activity was 103% (inactive).

Consider `O=C(Cc1ccc2ccccc2c1)NCCN1CCC(n2c(=O)[nH]c3ccccc32)CC1`, for which the remaining activity was 112% (inactive).

As to `O=c1[nH]c2ccccc2n1C1CCN(CCNC(=S)Nc2cccc3ccccc23)CC1`, the remaining activity is 100% (inactive).

`CC(C)[C@@H](CN1CCC(n2c(=O)[nH]c3ccccc32)CC1)NC(=O)c1ccc(F)cc1`: the remaining activity was 82% (inactive).

Consider `C[C@@H](CN1CCC(n2c(=O)[nH]c3cc(I)ccc32)CC1)NC(=O)c1ccc2ccccc2c1`, for which the remaining activity was 101% (inactive).

As for `C[C@H](CN1CCC2(CC1)CNc1ccccc12)NC(=O)c1cnc2ccccc2c1`, the remaining activity is 104% (inactive).

In the case of `O=C1c2ccccc2C(=O)N1CCCNc1cccc(F)c1`, the remaining activity was 119% (inactive).

For the molecule `NC1(CN2CCC(n3c(=O)[nH]c4ccccc43)CC2)CCCC1` (tested in a mixture with another compound), the remaining activity was 66.9% (inactive).

In the case of `CC(C(=O)NCCN1CCC(n2c(=O)[nH]c3ccccc32)CC1)(c1ccccc1)c1ccccc1`, the remaining activity was 65.3% (inactive).

Turning to `C[C@@H](CN1CCC(n2c(=O)[nH]c3ccccc32)CC1)NC(=O)CCc1ccc(F)cc1`, the remaining activity was 48.9% (active).

For `Cn1c(C(=O)NCCN2CCN(c3ccncc3)CC2)cc2ccccc21`, the remaining activity is 109% (inactive).

As to `O=c1[nH]c2ccccc2n1C1CCN(CCN2CCCC2)CC1`, the remaining activity was 93.8% (inactive).

In the case of `O=c1[nH]c2ccccc2n1C1CCN(CCNS(=O)(=O)c2ccc(OC(F)(F)F)cc2)CC1`, the remaining activity is 81% (inactive).

Turning to `O=C(N[C@@H](Cc1ccccc1)CN1CCC(n2c(=O)[nH]c3ccccc32)CC1)c1ccc(F)c(F)c1`, the remaining activity was 124% (inactive).

Regarding `C[C@@H](CN1CCC(n2c(=O)[nH]c3ccccc32)CC1)NC(=O)c1ccc(F)c(F)c1`, the remaining activity was 75.6% (inactive).

For the molecule `Cn1c(=O)n(C2CCN(CCNC(=O)[C@H]3C[C@@H]3c3ccccc3)CC2)c2ccccc21`, the remaining activity is 78.4% (inactive).

As for `Cc1ccc(C(=O)N[C@@H](C)CN2CCC(n3c(=O)[nH]c4c(F)cccc43)CC2)cc1`, the remaining activity is 98.2% (inactive).

Consider `Cc1cccc(NC(=O)NCCN2CCC(n3c(=O)[nH]c4ccccc43)CC2)c1`, for which the remaining activity was 111% (inactive).

Take `O=C(NCCN1CCN(c2ncccn2)CC1)c1ccc(F)cc1`: the remaining activity was 92.2% (inactive).

On to `O=C(NCCN1CCC(n2c(=O)[nH]c3ccccc32)CC1)Nc1ccccc1C(F)(F)F`, for which the remaining activity is 114% (inactive).

On to `O=C(NCCN1CCN(c2ncccn2)CC1)c1ccc(Cl)cc1`, for which the remaining activity was 106% (inactive).

With `O=C(NCCN1CCN(c2ccccn2)CC1)c1ccc(Cl)cc1`, the remaining activity was 106% (inactive).

Turning to `C[C@@H](CN1CCC(n2c(=O)[nH]c3ccccc32)CC1)NC(=O)c1ccco1`, the remaining activity is 97.1% (inactive).

`C[C@@H](CN1CCC(n2c(=O)[nH]c3ccccc32)CC1)NC(=O)c1ccc[nH]1`: the remaining activity is 39.9% (active).

As for `C[C@H](CN1CCC2(CC1)CNc1ccccc12)NC(=O)c1ccc2ccccc2c1`, the remaining activity is 53.8% (inactive).
